Inconclusive results are not listed. Calls of active or inactive are those of the source. The call rests on the fitted dose curve; in most records, active means well fitted curve in the direction sought with a large enough effect; inconclusive means small, poorly fitted or top-dose-only effect, or another doubt; inactive means no such curve, though single readings can be large; an effect the other way counts as inactive or inconclusive.
How the values were obtained:
[1] = Primary qHTS for inhibitors of nuclear receptor binding SET domain protein 2 (NSD2) in an isogenic RCH-ACV NSD2 p.E1099K mutant (9B) (AID 1645876); further: nearly all actives have a fitted effect of over 70% in size
[2] = target: Glutathione peroxidase 1 (Homo sapiens) (UniProt P07203); assay: Primary qHTS Assay for Inhibitors of Recombinant Selenoprotein Glutathione Peroxidase 1 (GPX1) (AID 1845191); further: nearly all actives have a fitted effect of over 65% in size
How it was run: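 GPX1 10 nM, GR 100 nM, GSH 1 mM, NADPH 0.5 mM, CHP 0.5 mM (final). 30-min cpd preincubation, RT. Ex340/Em450 read t=0, t=15 min.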

[3] = target: Phospholipid hydroperoxide glutathione peroxidase GPX4 (Homo sapiens) (UniProt P36969); assay: Primary qHTS Assay for Inhibitors of Recombinant Selenoprotein Glutathione Peroxidase 4 (GPX4) (AID 1845192); further: series mostly up to about 50 µM; on the % scale 0 is the no-effect control and ±100 the full control effect; nearly all actives have a fitted effect of over 65% in size
How it was run: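 qHTS, GR-coupled: GPX4 200 nM + cpd 30 min RT → GSH 1 mM, NADPH 0.5 mM, GR 100 nM → CHP 0.5 mM start; fluor 340/450 at t0 and t15 min; no-enzyme wells as control.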

[4] = Viability counterscreen for antagonist of constitutive androstane receptor (CAR) against the NCATS DSHEA and TCM libraries (AID 1794837);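 further: compound exposure lasted 24 h before viability reading; 0% is about no effect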
How it was run: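 Fluorescence from CellTiter-Fluor reports live-cell protease activity in HepG2-CYP2B6-hCAR cells treated for 24 h with substances alongside 48 uM CITCO.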

[5] = Viability counterscreen for agonist of constitutive androstane receptor (CAR) against the NCATS DSHEA and TCM libraries (AID 1794838);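 further: cells exposed to compound for 24 h; 0% is about no effect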
How it was run: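 In agonist mode, PK11195 is added at 0.75 uM final to HepG2-CYP2B6-hCAR cells dosed with test substances. Cultures incubate 24 h at 37C before a protease-based fluorogenic viability readout.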

[6] = target: Nuclear receptor subfamily 1 group I member 3 (Homo sapiens) (UniProt Q14994); assay: Primary qHTS for agonist of constitutive androstane receptor (CAR) against the NCATS DSHEA and TCM libraries (AID 1794839);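 further: HepG2 cells expressing human CAR with a CYP2B6 reporter plus PK11195 antagonist; luciferase reporter luminescence read with ONE-Glo; 0% is about no effect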
How it was run: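 Cells stably carrying hCAR and a CYP2B6 reporter (HepG2 background) are seeded and allowed 5 h to adhere. Substances at multiple concentrations are added alongside 0.75 µM PK11195, and luciferase signal is measured after 24 h.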

[7] = HepG2 viability counterscreen (readout 2: ATP content) against the NCATS DSHEA and TCM libraries (AID 1794840);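 further: HepG2 cells exposed to substances for about 24 h; 0% is about no effect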
How it was run: (§1)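 Cytotoxicity was assessed in HepG2 cells plated at 1,000 cells/well and exposed for about 24 hours to a concentration series. Protease activity and ATP content were measured sequentially in each well.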

[8] = HepG2 viability counterscreen (readout 1: protease activity) against the NCATS DSHEA and TCM libraries (AID 1794841);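 further: cells exposed to compounds for about 24 h before the protease read; 0% is about no effect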
How it was run: as §1

Chain of Phospholipid hydroperoxide glutathione peroxidase GPX4 (Homo sapiens) (P36969 whole entry, looked up): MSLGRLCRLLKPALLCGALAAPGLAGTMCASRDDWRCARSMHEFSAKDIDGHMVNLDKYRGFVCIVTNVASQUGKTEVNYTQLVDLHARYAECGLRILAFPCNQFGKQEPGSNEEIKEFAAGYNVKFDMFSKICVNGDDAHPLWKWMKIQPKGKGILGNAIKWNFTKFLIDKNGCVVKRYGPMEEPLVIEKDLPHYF
Chain of Glutathione peroxidase 1 (Homo sapiens) (P07203 whole entry, looked up): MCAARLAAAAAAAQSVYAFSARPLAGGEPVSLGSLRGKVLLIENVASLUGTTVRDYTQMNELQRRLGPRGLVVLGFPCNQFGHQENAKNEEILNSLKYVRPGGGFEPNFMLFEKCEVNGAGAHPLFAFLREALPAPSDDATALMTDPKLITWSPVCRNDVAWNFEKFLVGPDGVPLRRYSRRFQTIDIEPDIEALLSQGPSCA
Chain of Nuclear receptor subfamily 1 group I member 3 (Homo sapiens) (Q14994 whole entry, looked up): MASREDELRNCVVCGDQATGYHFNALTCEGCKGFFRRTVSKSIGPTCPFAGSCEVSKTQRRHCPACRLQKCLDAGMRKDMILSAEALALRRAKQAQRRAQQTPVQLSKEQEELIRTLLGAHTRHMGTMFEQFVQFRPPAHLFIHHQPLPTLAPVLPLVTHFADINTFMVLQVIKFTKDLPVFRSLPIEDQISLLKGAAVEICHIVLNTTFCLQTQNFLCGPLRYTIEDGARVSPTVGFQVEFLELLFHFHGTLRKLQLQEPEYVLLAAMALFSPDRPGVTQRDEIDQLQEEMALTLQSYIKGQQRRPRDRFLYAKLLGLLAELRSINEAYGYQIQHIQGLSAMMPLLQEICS

Cc1cc(C(=O)NOCCO)c(Nc2ccc(I)cc2F)n(C)c1=O
inactive: Potency [1] | Potency [2] | Potency [3]

CCCCCCCCCCCCc1ccc(S(=O)(=O)Nc2nncs2)cc1
inactive: Potency [1] | Potency [2]

CC1(C)O[C@@H]2C[C@H]3[C@@H]4CCC5=CC(=O)C=C[C@]5(C)[C@@H]4[C@@H](O)C[C@]3(C)[C@]2(C(=O)CO)O1
inactive: Potency [1] | Potency [2] | Potency [3]

NC[C@H]1O[C@H](O[C@H]2[C@@H](O)[C@@H](O[C@H]3O[C@H](CO)[C@@H](O)[C@H](N)[C@@H]3O)[C@H](N)C[C@@H]2N)[C@H](N)C[C@H]1O
inactive: outcome [2] inactive [at 9.52 µM] | activity change, negative = inhibition [3] -9.51% [at 9.73 µM]

C[C@@]12C[C@@]3(O)O[C@@H](O1)[C@]1(COC(=O)c4ccccc4)[C@@H]3C[C@@]12O[C@@H]1O[C@H](CO)[C@@H](O)[C@H](O)[C@@H]1O
inactive: outcome [4] | outcome [5] | outcome [6] | outcome [7] | outcome [8]

— PubChem BioAssay (NCATS)
